In PubChem BioAssay AID493113 (Johns Hopkins Ion Channel Center, 2011):
Potency and affinity values are given separately. Activity calls are given as the source filed them.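 The calls were made as follows: active = compound that boosts KCNQ2 potassium channel current at some tested dose and yields a dose response curve; inactive = no boost at any tested dose or no curve.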

target: Potassium voltage-gated channel subfamily KQT member 2 (Rattus norvegicus) (UniProt O88943); assay: rat KCNQ2 current potentiators – automated patch clamp, KCNQ2-CHO cells, SAR follow-up (AID 493113); conditions: series mostly up to 30 µM
Sequence (O88943 whole entry, looked up): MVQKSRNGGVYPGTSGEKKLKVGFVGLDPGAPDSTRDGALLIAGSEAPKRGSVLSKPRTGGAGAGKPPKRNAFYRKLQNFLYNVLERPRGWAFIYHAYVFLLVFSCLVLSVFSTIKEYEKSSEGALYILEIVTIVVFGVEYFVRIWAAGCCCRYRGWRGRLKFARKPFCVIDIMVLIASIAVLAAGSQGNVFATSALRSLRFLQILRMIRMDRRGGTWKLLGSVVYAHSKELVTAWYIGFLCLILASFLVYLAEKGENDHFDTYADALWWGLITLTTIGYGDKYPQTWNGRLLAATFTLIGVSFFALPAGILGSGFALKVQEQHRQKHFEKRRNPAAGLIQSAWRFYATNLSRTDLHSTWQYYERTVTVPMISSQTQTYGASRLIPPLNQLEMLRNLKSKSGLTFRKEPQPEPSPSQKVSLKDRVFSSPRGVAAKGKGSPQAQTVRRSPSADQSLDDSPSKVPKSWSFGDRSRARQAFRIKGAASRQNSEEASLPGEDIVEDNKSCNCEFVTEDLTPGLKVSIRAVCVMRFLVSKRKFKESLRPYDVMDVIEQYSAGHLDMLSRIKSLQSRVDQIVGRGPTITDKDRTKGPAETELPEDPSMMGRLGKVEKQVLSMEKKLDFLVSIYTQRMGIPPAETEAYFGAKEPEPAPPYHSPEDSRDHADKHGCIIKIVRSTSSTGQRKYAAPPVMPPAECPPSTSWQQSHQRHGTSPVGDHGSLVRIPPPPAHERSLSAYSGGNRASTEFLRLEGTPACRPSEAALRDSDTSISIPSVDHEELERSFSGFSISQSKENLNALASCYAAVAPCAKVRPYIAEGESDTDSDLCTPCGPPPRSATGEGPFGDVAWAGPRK

outcome, inactive:
O=C(Nc1ccccn1)C1CC2CCC1C2 (configuration not stated)
Cc1cc(C)c(NC(=O)c2cccc(C(F)(F)F)c2)c(C)c1
Cc1cc(C)cc(NC(=O)C2CC3CCC2C3)c1 (configuration not stated)
Cc1ccc(C(=O)Nc2c(C)cc(C)cc2C)cc1
O=C(Nc1ccc(C(F)(F)F)cc1)C1CC2CCC1C2 (configuration not stated)
Cc1cc(C)c(NC(=O)c2ccc3ccccc3c2)c(C)c1
Cc1cc(C)c(NC(=O)c2ccc(C(F)(F)F)cc2)c(C)c1
CC(=O)Nc1c(C)cc(C)cc1C
O=C(Nc1ccc(F)cc1)C1CC2CCC1C2 (configuration not stated)
Cc1cc(C)c(NC(=O)C23CCC(C)(C(=O)O2)C3(C)C)c(C)c1 (configuration not stated)
CCC(=O)Nc1c(C)cc(C)cc1C
O=C(Nc1ccccc1)C1CC2CCC1C2 (configuration not stated)
Cc1cc(C)c(NC(=O)c2ccccc2)c(C)c1
Cc1cc(C)c(NC(=O)C(C)(C)C)c(C)c1
Cc1cc(C)c(NC(=O)c2cc(C(F)(F)F)cc(C(F)(F)F)c2)c(C)c1
Cc1cc(C)c(NC(=O)c2ccc(Cl)c(Cl)c2)c(C)c1
Cc1cc(C)c(NC(=O)C23CC4CC(CC(C4)C2)C3)c(C)c1
